Several values for one entry are separate records, joined by “and”; a condition that tells them apart may be missing. Equal entries are not always repeated. This is part of a sample that, as a whole, favours compounds with a hit. Of some 83,000 tested, about 20% had one in any assay.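 Assay: single dose, 48 h. Readout: percent growth (0 = no net growth; negative = cell death). Active: <10.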 Activity calls are given as the source filed them.
test system: HL-60(TB) leukemia; assay: NCI-60 one-dose screen, 48 h (100 = growth as untreated, 0 = no growth, -100 = all killed); details: 10 µM unless noted

Row | SMILES | growth
1 | COc1ccccc1P(c1ccccc1OC)c1ccccc1OC | 101% (inactive)
2 | O=[N+]([O-])c1ccc(Oc2ccccc2)cc1 | 96.8% (inactive) and 79.2% (inactive)
3 | C=C(C)[C@@H]1CC[C@]2(C(=O)OC)CC[C@]3(C)[C@H](CC[C@@H]4[C@@]5(C)C/C(=C/c6ccc(OC)cc6)C(=O)C(C)(C)[C@@H]5CC[C@]43C)[C@@H]12 | 87.6% (inactive)
4 | O=C1Nc2c(c(=O)n(-c3ccccc3)c3ccccc23)C(c2ccc(Cl)cc2)N1 (configuration not stated) | 108% (inactive)
5 | O=C1C(=O)c2ccccc2C(O)=C1CC=C(Cl)Cl | 31.3% (inactive) and 44.6% (inactive)
6 | O=S(=O)(Nc1ccccc1)C1CCCCC1 | 97.2% (inactive) and 106% (inactive)
7 | NC(N)=NCCCCCNc1noc(Cc2c[nH]c3cc(Br)ccc23)n1 | 44.9% (inactive)
8 | O=C(c1ccc(Cl)cc1)C(NCCO)c1ccc(Cl)cc1 (configuration not stated) | 86.9% (inactive) and 116% (inactive)
9 | CCN(CC)CCNc1ccc(C)c2sc3ccccc3c(=O)c12 (tested in a mixture with another compound) | 10.1% (inactive) and 15.3% (inactive)
10 | NS(=O)(=O)c1cc2c(cc1Cl)NC(C(Cl)Cl)NS2(=O)=O (configuration not stated) | 91.5% (inactive) and 105% (inactive)
11 | COc1cc(-c2n/c(=C\c3c(O)[nH]c4ccccc34)cc3c2=Nc2ccccc2-3)cc(OC)c1OC | -15.3% (active)
12 | COc1ccc(/C=C(\C#N)c2ccc([N+](=O)[O-])cc2)c2ccccc12 | 85.4% (inactive)

— PubChem BioAssay (NCI)
